This note sets out measurements from PubChem BioAssay (NCATS).

Records with an inconclusive call do not appear. A number with no mark means an inactive call. Activity calls are given as the source filed them. The call rests on the fitted dose curve; in most records, active means well fitted cell-killing curve with a large enough effect; inconclusive means small, poorly fitted or top-dose-only effect, or effect the other way; inactive means no such curve, though single readings can be large or run the other way.
Potency means the concentration at half of the fitted maximal effect.

This assay in a line: Quantitative High-Throughput drug screen in 47 multiple myeloma cell lines against the NCATS MIPE library collection: XG6_PLB cell viability assay (AID 1919865). Further: nearly all actives have a fitted effect of over 40% in size. The note with it: XG6 myeloma viability, CellTiter-Glo ATP luminescence, 48 h; series mostly up to 45.8 µM; viability (% of control): at the top concentration. From the text:
PI: Beverly A. Mock Ph.D.
Laboratory of Cancer Biology and Genetics,
Center for Cancer Research, National Cancer Institute,
National Institute of Health, Bethesda, Maryland
Drug resistance and disease progression are common in multiple myeloma (MM) patients, underscoring the need for new therapeutic combinations. […] We hypothesized that effective combinations would reduce MYC expression and enhance p16 activity. […] These preclinical data identify potentially useful drug combinations for evaluation in drug-resistant MM and reveal potential mechanisms of combined drug sensitivity.
Described herein is the primary MIPE qHTS used to cherrypick compounds. Validated compounds were then further tested for potential synergistic activiy.
[1] Peat TJ, Gaikwad SM, Dubois W, Gyabaah-Kessie N, Zhang S, Gorjifard S, Phyo Z, Andres M, Hughitt VK, Simpson RM, Miller MA, Girvin AT, Taylor A, Williams D, D'Antonio N, Zhang Y, Rajagopalan A, Flietner E, Wilson K, Zhang X, Shinn P, Klumpp-Thomas C, McKnight C, Itkin Z, Chen L, Kazandijian D, Zhang J, Michalowski AM, Simmons JK, Keats J, Thomas CJ, Mock BA. Drug combinations identified by high-throughput screening promote cell cycle transition and upregulate Smad pathways in myeloma. Cancer Lett. 2023 Aug 1;568:216284. doi: 10.1016/j.canlet.2023.216284. Epub 2023 Jun 24. PMID: 37356470; PMCID: PMC10408729.
SEQUENCE No. (e.g., 1, 2, 3, etc.); […] (e.g., Cells, Incubation, Reagent, etc.); VALUE and DESCRIPTION.
1; Cells; 5 uL; white, solid bottom 1536-well Greiner assay plate.
2; Compounds; 23 nL; Kalypsis pin tool (Wako USA) equipped with a 1536-well pin head to transfer to the assay plates.
3; Incubation; 48 hours; 37C incubation.
4; Reagent;5uL; CellTiter Glo (Promega).
5; Detector; 425V; Luminescence; Viewlux PerkinElmer.
NOTES (numbers refer to Sequence numbers above)
1. The cell-based screening methods employed in this study were like those previously published. Briefly, the corresponding myeloma cell lines were screened in 1,536-well plates with 500 cells, 5-uL per well for inhibition of cell viability (assessed by measuring ATP levels with CellTiterGlo).
2. NCATS MIPE 4.0 library of approved and investigational drugs were added using the Kalypsis pin tool. Wells treated with DMSO only for 100% viability and media only for 0% viability were used as controls.
3. The assay plates were covered and incubated for 48 hours in a 37C, 5% CO2 incubator with controlled humidity.
4. After 48 hours, CellTilter-GloTM luminescent substrate mix (Promega) reagent was added to the assay plate and plates we incubated for 5 min at room temperature.
5. Signal was measured as median relative luminescence units on a ViewLux (PerkinElmer) multiplate reader.
[1] Heske CM, Davis MI, Baumgart JT, Wilson K, Gormally MV, Chen L, Zhang X, Ceribelli M, Duveau DY, Guha R, Ferrer M, Arnaldez FI, Ji J, Tran HL, Zhang Y, Mendoza A, Helman LJ, Thomas CJ. Matrix Screen Identifies Synergistic Combination of PARP Inhibitors and Nicotinamide Phosphoribosyltransferase (NAMPT) Inhibitors in Ewing Sarcoma. Clin Cancer Res. 2017 Dec 1;23(23):7301-7311. doi: 10.1158/1078-0432.CCR-17-1121. Epub 2017 Sep 12. PMID: 28899971; PMCID: PMC6636827.
Background: In ATP-based viability assays light output follows the ATP content of the culture.
With `CN1CCN(C(=O)O[C@H]2c3nccnc3C(=O)N2c2ccc(Cl)cn2)CC1`, the “viability (% of control)” value is 121%.

For `N[C@@H](Cc1ccc(N(CCCl)CCCl)cc1)C(=O)O`, the Potency was 1.18 µM (active). For the molecule `CNC(=O)c1ccc(N2C(=S)N(c3ccc(C#N)c(C(F)(F)F)c3)C(=O)C23CCC3)cc1F`, the Potency is 1.05 µM (active). On to `CN(C)CCN(C)CCc1ccc(Cl)c(Cl)c1`, for which the “viability (% of control)” value is 115%. For the molecule `CN(C)[C@@H]1C(=O)C(C(N)=O)=C(O)[C@@]2(O)C(=O)C3=C(O)c4c(O)cccc4[C@@](C)(O)[C@H]3C[C@@H]12`, the “viability (% of control)” value is 101%. Turning to `CC(C)CC(N(C)C)C1(c2ccc(Cl)cc2)CCC1` (stereo not given), the “viability (% of control)” value was 101%.

Turning to `COc1ccc2c(c1OC)CN1CCc3cc4c(cc3C1C2)OCO4` (stereo not given), the Potency was 20.9 µM (active). As for `CNC(=O)N1N=C(c2ccc(N)cc2)c2cc3c(cc2CC1C)OCO3` (stereo not given), the Potency is 7.43 µM (active). As to `O=C1CC[C@@]2(O)[C@H]3Cc4ccc(O)c5c4[C@@]2(CCN3CC2CC2)[C@H]1O5`, the “viability (% of control)” value was 126%. As to `COC[C@H]1OC(=O)c2coc3c2[C@@]1(C)C1=C(C3=O)C2CCC(=O)[C@@]2(C)C[C@H]1OC(C)=O` (stereo not given in full), the Potency was 4.18 µM (active). For `C=C(C)[C@H]1Cc2c(ccc3c2O[C@@H]2COc4cc(OC)c(OC)cc4[C@@H]2C3=O)O1`, the Potency was 0.526 µM (active). Turning to `Cn1c(CCCC(=O)O)nc2cc(N(CCCl)CCCl)ccc21`, the Potency is 14.8 µM (active). Take `COC1(CS(=O)c2ccccc2)CCN(CCc2c[nH]c3ccc(F)cc23)CC1` (stereo not given): the Potency was 16.6 µM (active).

With `C[C@@H]1[C@@H](CC(C[C@H]2O[C@@H]3O[C@]4(C)CC[C@@H]5[C@H](C)CC[C@@H]([C@H]2C)[C@@]35OO4)C[S+](=O)([O-])c2ccc(COC(=O)N(C)C)cc2)O[C@@H]2O[C@]3(C)CC[C@H]4[C@H](C)CC[C@@H]1[C@@]24OO3` (stereo not given in full), the Potency was 0.264 µM (active). Regarding `CC(O)(CS(=O)(=O)c1ccc(F)cc1)C(=O)Nc1ccc(C#N)c(C(F)(F)F)c1` (stereo not given), the Potency was 0.0935 µM (active). `Fc1ccc(C(OCCN2CCN(CCCc3ccccc3)CC2)c2ccc(F)cc2)cc1`: the Potency was 7.43 µM (active). Regarding `O=c1[nH]c2ccccc2n1CCCN1CCC(n2c(=O)[nH]c3cc(Cl)ccc32)CC1`, the Potency is 20.9 µM (active). `Cc1cccc(C)c1NC(=O)CN1CCCC1=O`: the “viability (% of control)” value is 91.7%.

Turning to `CC1=C2C[C@@H]3[C@@H](CC=C4C[C@@H](O)CC[C@@]43C)[C@@H]2CC[C@]12O[C@H]1C[C@H](C)CN[C@H]1[C@H]2C`, the “viability (% of control)” value is 112%.

For `C[C@@H]1O[C@@H](O[C@H]2C[C@@H](O)[C@]3(CO)[C@H]4[C@H](O)C[C@]5(C)[C@@H](C6=CC(=O)OC6)CC[C@]5(O)[C@@H]4CC[C@]3(O)C2)[C@H](O)[C@H](O)[C@H]1O`, the Potency is 0.0187 µM (active). On to `COC[C@@H](NC(C)=O)C(=O)NCc1ccccc1`, for which the “viability (% of control)” value was 93.2%.

In the case of `O=P1(NCCCl)OCCCN1CCCl` (stereo not given), the Potency is 16.6 µM (active).

Turning to `Cc1sc2c(c1C)C(c1ccc(Cl)cc1)=N[C@@H](CC(=O)OC(C)(C)C)c1nnc(C)n1-2`, the Potency was 7.43 µM (active). For `COc1ccc(C(=O)c2c(C)n(CCN3CCOCC3)c3ccccc23)cc1`, the “viability (% of control)” value is 124%. For the molecule `Cn1cc(C2=C(c3cn(C4CCN(Cc5ccccn5)CC4)c4ccccc34)C(=O)NC2=O)c2ccccc21`, the Potency is 2.96 µM (active).
